Results published in PubChem BioAssay AID1851 (National Center for Advancing Translational Sciences (NCATS), 2009).
Among all 16,000 compounds or so, about 5,800 (36%) were called active. Roughly 23% stayed inconclusive and do not appear here. Calls follow the shape of the dose curve; as a rule, active = well fitted curve in the direction sought with a large enough effect; inconclusive = small, poorly fitted or top-dose-only effect, or effect the other way; inactive = no such curve, though single readings can be large or run the other way. Some of the results follow.

Target: Cytochrome P450 2C19 (Homo sapiens) (UniProt P33261)
Sequence (P33261 whole entry, looked up): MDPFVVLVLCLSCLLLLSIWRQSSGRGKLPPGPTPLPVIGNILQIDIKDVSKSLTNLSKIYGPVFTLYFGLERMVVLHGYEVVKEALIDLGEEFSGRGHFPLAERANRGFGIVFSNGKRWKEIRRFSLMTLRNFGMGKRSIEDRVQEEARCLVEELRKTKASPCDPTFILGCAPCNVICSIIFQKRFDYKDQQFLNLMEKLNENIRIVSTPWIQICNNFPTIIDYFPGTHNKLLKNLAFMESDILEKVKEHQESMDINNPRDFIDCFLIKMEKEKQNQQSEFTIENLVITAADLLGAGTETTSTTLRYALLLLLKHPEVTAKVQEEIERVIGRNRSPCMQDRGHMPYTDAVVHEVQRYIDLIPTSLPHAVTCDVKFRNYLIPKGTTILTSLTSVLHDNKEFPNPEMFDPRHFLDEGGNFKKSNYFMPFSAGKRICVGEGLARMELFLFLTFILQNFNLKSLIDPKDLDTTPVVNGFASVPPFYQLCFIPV
Test: Cytochrome panel assay with activity outcomes
Settings: recombinant CYP, pro-luciferin dealkylation, luminescence, p450-cyp2c19; series mostly up to 57.1 µM
% is scaled to controls: 0 for no effect and ±100 for the full control effect.

Row | SMILES | AC50 | activity, negative = inhibition
1 | Cc1ccc(OCC(=O)NNC(=O)CCc2ccccc2)cc1 | inactive | –
2 | COc1ccc2[nH]cc(CCNc3ncncc3-c3ccccc3Cl)c2c1 | 0.0631 µM (active) | –
3 | Cc1noc(C)c1-c1nccc(N(C)Cc2ccco2)n1 | 1 µM (active) | –
4 | CS(=O)(=O)Nc1ccc([N+](=O)[O-])cc1OC1CCCCC1 | 0.0794 µM (active) | –
5 | CC(C)CN1CCC2(CC1)CCN(C(=O)c1ccncc1)CC2 | inactive | –
6 | Cc1cc(C)n2nc(SCN3C(=O)c4ccccc4C3=O)nc2n1 | 2.51 µM (active) | –
7 | Cc1cnc(CNc2nc(-c3ccc(C(=O)N(C)C)cc3)nc3ccccc23)cn1 | inactive | –
8 | Cc1noc(C)c1-c1nc(Nc2ccc(F)cc2)c2ccccc2n1 | 3.16 µM (active) | –
9 | O=C(CSc1nnc2c3ccccc3c3ccccc3c2n1)Nc1ccccc1 | 2 µM (active) | –
10 | CC(Sc1ccc2c(c1)OCCO2)C(=O)Nc1ncc(Cl)cc1Cl (stereo not given) | 2.82 µM (active) | –
11 | O=C(Nc1ccccc1)N1CC2(CCN(C(=O)c3cc(C(F)(F)F)cc(C(F)(F)F)c3)CC2)C1 | inactive | –
12 | O=C(NC1CCCCC1)C(c1cccs1)N(C(=O)C(F)(F)F)c1ccccc1 (stereo not given) | 1.58 µM (active) | –
13 | Cc1nc2sc(C#N)c(N)c2c2c1CCCC2 | 11.2 µM (active) | –
14 | CC(=O)c1c(C(C)=O)c(C)n(NC(=O)c2ccncc2)c1C | 0.2 µM (active) | –
15 | CCCn1c(=O)c2c(ncn2C)n(CCC)c1=O | inactive | –
16 | O=C(Nc1ccccc1)N1CCCC2(CCN(C(=O)c3ccco3)CC2)C1 | inactive | –
17 | O=c1c(-c2nnc(SCc3ccc(Cl)c(Cl)c3)o2)cccn1Cc1ccccc1 | 1.41 µM (active) | –
18 | CC(=O)Nc1ccc(Nc2ncnc3c2cnn3-c2ccccc2)cc1 | 2.82 µM (active) | –
19 | Cn1c(N)c(C(=O)CSc2ccc3c(c2)OCCO3)c(=O)n(C)c1=O | 5.62 µM (active) | –
20 | O=C(CSCc1ccccc1)Nc1cccc(C(=O)Nc2ccccc2C(=O)O)c1 | 11.2 µM (active) | –
21 | O=C(c1cnc(-c2ccccc2)s1)c1ccc(Cl)cc1Cl | 2.24 µM (active) | –
22 | COc1cc(/C=N\Nc2ccc([N+](=O)[O-])cc2)ccc1OCC(=O)Nc1ccc(C)c(C)c1 | 3.98 µM (active) | –
23 | N#C[C@H](c1ccccc1)N1CCCN([C@@H](C#N)c2ccccc2)C1c1ccccc1O (stereo not given in full) | 0.251 µM (active) | –
24 | COc1cc(C2C(C#N)=C(N)OC3=C2C(=O)CCC3)cc(OC)c1OC(=O)N1CCOCC1 (stereo not given) | inactive | –

Row | SMILES | AC50 | activity, negative = inhibition
25 | CC(=O)c1c(C(C)=O)c(C)n(NC(=O)c2ccccc2Cl)c1C | inactive | –
26 | Cc1cc(=O)[nH]c(SCC(=O)Nc2nc3c(s2)CCCC3)n1 | 7.94 µM (active) | –
27 | COc1cc(C=O)ccc1OCCOCCOc1ccccc1Cl | 1.26 µM (active) | –
28 | COc1ccc(N2CC(C(=O)Nc3cc(C)on3)CC2=O)cc1 (stereo not given) | inactive | –
29 | CN(CCC(=O)O)S(=O)(=O)c1ccccc1 | – | -21.5% [at 11.4 µM] (inactive)
30 | Clc1ccc2c(NCCNC3CCCCC3)ccnc2c1 | – | 41% [at 11.4 µM] (inactive)
31 | CCn1c(C)c(C)c2cc(C(=O)Nc3cccc(Cl)c3)ccc21 | 7.08 µM (active) | –
32 | CCOC(=O)CNC(=O)c1cccnc1 | inactive | –
33 | COc1ccc(C(=O)N2CCC3(CCN(C)CC3)CC2)cc1 | inactive | –
34 | CC1CC(C)CN(C(=O)CSc2nnc(CSc3ncccn3)n2C)C1 (stereo not given) | 14.1 µM (active) | –
35 | C[C@@](N)(Cc1ccc(O)cc1)C(=O)O | inactive | –
36 | O=S(=O)(c1ccccc1S(=O)(=O)N1CCCCC1)N1CCCCC1 | 22.4 µM (active) | –
37 | CN(C)Cc1ccccc1-c1nccc(N(C)Cc2ccco2)n1 | inactive | –
38 | CO[C@@H]1COC(=O)[C@H]2CCCN2C(=O)[C@@H](C)COC(=O)[C@H](COCc2ccccc2)NC(=O)C/C=C\[C@H]1C | – | 12.9% [at 11.4 µM] (inactive)
39 | O=C(OCC#CCSc1nnc(-c2cccc3ccccc23)o1)c1ccco1 | 3.16 µM (active) | –
40 | Cc1cccc(NC(=O)CSc2nc(COc3ccccc3)nc3ccccc23)c1C | 2 µM (active) | –
41 | O=C(NCCNC[C@@H](O)COc1ccc(O)cc1)N1CCOCC1 | inactive | –
42 | CCCCCCCCCCCCCCCC(=O)NC(C)C | inactive | –
43 | Cn1cccc1C(=O)N1CCC[C@@]2(CCN(Cc3nccs3)C2)C1 | inactive | –
44 | Fc1ccc(-c2[nH]ncc2-c2nnnn2-c2ccccc2)c(F)c1 | 0.631 µM (active) | –
45 | O=C(O)c1ccc(/C=N\N=C2c3ccccc3-c3ccccc32)cc1 | – | 19.5% [at 11.4 µM] (inactive)
46 | N=c1nc(N2CCCCC2)cc(N)n1O | inactive | –
47 | COc1ccc(OC[C@@H](CO)OC)cc1 | – | 28.9% [at 11.4 µM] (inactive)
48 | C[C@@H]1C[C@H](C)CN(S(=O)(=O)c2cc(Cl)c(Oc3ccc([N+](=O)[O-])cc3Cl)c(Cl)c2)C1 | – | -27.5% [at 11.4 µM] (inactive)

Row | SMILES | AC50 | activity, negative = inhibition
49 | CC(=O)Nc1ccc([N+](=O)[O-])cn1 | inactive | –
50 | CC1(C)O[C@H]2[C@@H](O1)[C@@H](On1nnc3ccc(Cl)cc31)O[C@@H]2[C@@H]1COC(C)(C)O1 | – | 17% [at 11.4 µM] (inactive)
51 | COC(=O)C1Cc2c([nH]c3ccccc23)CN1 (stereo not given) | 3.98 µM (active) | –
52 | CCCCOc1cc(C(=O)NCCN(CC)CC)c2ccccc2n1 | – | -23.7% [at 25.6 µM] (inactive)
53 | CCSC1=C(C#N)C2(CCCCC2)C(C#N)=C(N)N1 | 5.01 µM (active) | –
54 | O=C(CSCc1ccccc1Cl)NN1C(=O)c2ccccc2C1=O | 10 µM (active) | –
55 | O=[N+]([O-])c1cccc(-c2nc(-c3cccs3)c(-c3cccs3)[nH]2)c1 | 3.16 µM (active) | –
56 | COc1ccc(CCN(C(=O)C(F)(F)F)C(C(=O)NC2CCCC2)c2cccs2)cc1 (stereo not given) | 2 µM (active) | –
57 | CC(C)=CCNc1ncnc2nc[nH]c12 | – | 26.8% [at 11.4 µM] (inactive)
58 | COc1ccc(N2CCN(c3nc(Nc4ccc(F)cc4)nc(OC)n3)CC2)cc1 | inactive | –
59 | CCC(Sc1ncccc1C(=O)O)C(=O)N1CCOCC1 (stereo not given) | inactive | –
60 | CC(C)[C@H](CO)Nc1nc(Nc2ccc(C(=O)O)c(Cl)c2)c2ncn(C(C)C)c2n1 | inactive | –
61 | CCNC(=O)COC(=O)c1cc(=O)[nH]c2ccccc12 | inactive | –
62 | O=C(O)c1ccc(Oc2nc3ccccc3s2)cc1 | 3.98 µM (active) | –
63 | Cn1c(=O)c2[nH]c(SCCN3CCOCC3)nc2n(C)c1=S | – | -14.1% [at 11.4 µM] (inactive)
64 | Cc1cccc(-c2n[nH]c([N+](=O)[O-])n2)c1 | inactive | –
65 | Cn1c(=O)c(-c2ccc(Cl)cc2)nc2cncnc21 | inactive | –
66 | Cc1ccccc1-c1cncnc1NCc1cccnc1 | 0.398 µM (active) | –
67 | COc1ccccc1CNc1ncnc2ccc(-c3ccccc3OC)cc12 | 3.16 µM (active) | –
68 | Cc1nnc(-c2cccc(Br)c2)c2cn(-c3ccccc3Cl)nc12 | 1.78 µM (active) | –
69 | CC(C)Oc1ccc(C(=O)Nc2ccc(NC(=O)c3ccco3)c(Cl)c2)cc1 | 3.98 µM (active) | –
70 | COc1cccc(/C=N/NC(=O)CO/N=C(\C)c2cccs2)c1OC | 12.6 µM (active) | –
71 | Cc1ccc2c(c1)/C(=N/OC(=O)c1ccc(F)cc1)CCS2 | inactive | –
72 | COc1ccccc1N1CCN(CCN(C(=O)C2CCCCC2)c2ccccn2)CC1 | inactive | –

Row | SMILES | AC50 | activity, negative = inhibition
73 | Cc1nn(S(=O)(=O)c2cccs2)c(C)c1Sc1ccc([N+](=O)[O-])cc1 | 0.562 µM (active) | –
74 | Cc1ccc(C(=O)N2C3C=CC(C3)C2(C(F)(F)F)C(F)(F)F)cc1 (stereo not given) | 15.8 µM (active) | –
75 | N#Cc1c(NC(=O)C(F)(F)F)sc2c3c(=O)c4ccccc4c(=O)c=3oc3ccccc3c12 | 0.501 µM (active) | –
76 | O=C(C1CCN(S(=O)(=O)c2cccc3nsnc23)CC1)N1CCN(c2ccccc2F)CC1 | 22.4 µM (active) | –
77 | c1ccc(-c2nnc(SCCC3OCCCO3)o2)cc1 | 5.01 µM (active) | –
78 | COc1ccc(-c2nnn(CC(=O)NCCc3c[nH]c4ccccc34)n2)cc1OC | 8.91 µM (active) | –
79 | COC(=O)[C@@H]1CC[C@H](C)[C@@H](c2ccc(C)cc2)N1C(=O)c1ccc(/C=N\O[C@@H]2O[C@H](COC(C)=O)[C@H](OC(C)=O)[C@H](OC(C)=O)[C@H]2OC(C)=O)cc1 | – | -28.1% [at 11.4 µM] (inactive)
80 | COC(=O)N1CCC2(CC1)CN(C(=O)Nc1ccc(OC)cc1)C2 | inactive | –
81 | CCOc1cc(/C=C2\N=C(C)OC2=O)cc(Br)c1OCC(=O)OC | inactive | –
82 | CCNc1ncc2nc(-c3cc(F)cc(F)c3)c(=O)n(Cc3cccs3)c2n1 | inactive | –
83 | O=[N+]([O-])c1c(NCCO)cc(Sc2nc3ccccc3s2)c2nonc12 | 2.51 µM (active) | –
84 | Clc1ccc2c(c1)C=Nc1c(NCc3ccccc3)ncnc1O2 | inactive | –
85 | CN(C)CC/C=C1\c2ccccc2COc2ccccc21 | inactive | –
86 | CC(C)NCCOCCSc1ccc(Cl)cc1 | 15.8 µM (active) | –
87 | CC(Sc1nc(-c2ccccc2)cc(C(F)(F)F)n1)C(=O)N1CCCCC1 (stereo not given) | 10 µM (active) | –
88 | COCCNc1ccnc(-c2ccccc2CN(C)C)n1 | inactive | –
89 | c1ccc(Cc2nnc(Sc3ccccc3)c3ccccc23)cc1 | 5.01 µM (active) | –
90 | O=C(Nc1cc(C(F)(F)F)ccc1-n1cncn1)c1ccc(Br)cc1 | 2.24 µM (active) | –
91 | COC(=O)N1CCC2(CCCN(C(=O)Nc3cccc(F)c3)C2)CC1 | inactive | –
92 | Cc1cccc(NC(=O)N(Cc2nc3ccccc3c(=O)[nH]2)C2CCCC2)c1 | 15.8 µM (active) | –
93 | Clc1ccccc1-c1nc(-n2ccnc2)c2ccccc2n1 | 7.94 µM (active) | –
94 | Cc1ccc(-n2ccc(=O)c(-c3ccnc(SCc4cccc(Cl)c4)n3)n2)cc1 | 3.55 µM (active) | –
95 | COc1ccc(CNc2cc(-c3cccnc3)ncn2)c(OC)c1 | inactive | –
